Test results from PubChem BioAssay (EPA / NIEHS).
Records with an inconclusive call do not appear. Calls of active or inactive are those of the source. The calls were made as follows: active = hit-call score of the fitted dose curve at least 0.9, where 1 is the maximum; inconclusive = response in the unintended direction; inactive = score below 0.9.

system: NCBI gene 100848466; experiment: NVS_NR_bPR: NovaScreen (NVS) Nuclear Receptor Binding Assay for bovine Progextron Receptor (PR) (AID 2283343);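 as to AC50: actives lower bound radioligand signal below DMSO meaning displacement of the label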
How it was run: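 Scintillation counts of bound radioligand were read 18 hours after chemical addition to membranes extracted from bovine uterus. Displacement was scored as loss of signal relative to DMSO controls. Screening began at 25 uM in duplicate.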

Row | Compound | outcome | AC50
1 | CC(C)(C)C(=O)C(Oc1ccc(Cl)cc1)n1cncn1 (configuration not stated) | inactive | –
2 | CC(C)=CC1C(C(=O)OCc2coc(Cc3ccccc3)c2)C1(C)C (configuration not stated) | – | 25 µM (active)
3 | COCC(=O)N(c1c(C)cccc1C)C(C)C(=O)OC (configuration not stated) | inactive | –
4 | N#Cc1c(Cl)cccc1Cl | inactive | –
5 | O=C1C2CC=CCC2C(=O)N1SC(Cl)(Cl)Cl (configuration not stated) | inactive | –
6 | COP(=S)(OC)Oc1ccc([N+](=O)[O-])c(C)c1 | – | 14.8 µM (active)
7 | COC(=O)c1c(C(F)F)nc(C(F)(F)F)c(C2=NCCS2)c1CC(C)C | inactive | –
8 | CCCCC(O)(Cn1cncn1)c1ccc(Cl)cc1Cl (configuration not stated) | – | 7.24 µM (active)
9 | CCN(CC)c1nc(C)cc(OP(=S)(OC)OC)n1 | – | 18.5 µM (active)
10 | N#Cc1c[nH]cc1-c1cccc2c1OC(F)(F)O2 | inactive | –
11 | CC1(C)C(C=C(Cl)Cl)C1C(=O)OC(C#N)c1cccc(Oc2ccccc2)c1 (configuration not stated) | inactive | –
12 | CCCCC(C#N)(Cn1cncn1)c1ccc(Cl)cc1 (configuration not stated) | inactive | –
